Reference: PubChem BioAssay (NCI)
Where “and” joins values, the source holds several entries; their conditions need not be identical. Equal values may be shown once. This is part of a sample that, as a whole, favours compounds with a hit. Of some 83,000 tested, about 20% had one in any assay.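 48-hour exposure, single concentration, 96-well plates; percent growth endpoint where 0 means no net growth. Active: below 10.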 Calls of active or inactive are those of the source.

Tests used:
Assay in all cases: NCI-60 one-dose screen, 48 h (100 = growth as untreated, 0 = no growth, -100 = all killed)
Settings in all cases: 10 µM unless noted
[1] = system: SR leukemia
[2] = system: RPMI-8226 leukemia
[3] = system: OVCAR-8 ovarian
[4] = system: OVCAR-5 ovarian
[5] = system: OVCAR-4 ovarian
[6] = system: SK-OV-3 ovarian
[7] = system: IGROV1 ovarian
[8] = system: OVCAR-3 ovarian
[9] = system: HS 578T breast
[10] = system: NCI/ADR-RES ovarian
[11] = system: T-47D breast
[12] = system: BT-549 breast
[13] = system: MDA-MB-435 melanoma
[14] = system: SW-620 colon
[15] = system: MCF7 breast
[16] = system: HCT-116 colon
[17] = system: HCC-2998 colon
[18] = system: KM12 colon

Measured: growth

COc1ccc(C(C)=C(c2ccc(OCCN(C)C)cc2)c2ccc(OCCN(C)C)cc2)cc1
active: [1] -46.5% | [2] -48.5% | [3] -2.55% | [4] -5.23% | [5] -35.4% | [6] -5.19% | [7] -24.6% | [8] -46.2% | [9] -46.7% | [10] 0.85% | [11] -60.6% | [12] -27.3% | [13] -75.7% | [14] -65.8% | [15] -67.6% | [16] -81% | [17] -69.4%

CC(C)(C)Nc1nc2c(OCCc3ccccc3)cccn2c1-c1ccc([N+](=O)[O-])cc1
inactive: [1] 52% | [2] 43.1% | [3] 64% | [4] 67.3% | [5] 42.3% | [6] 76.5% | [7] 56.9% | [8] 50.6% | [9] 78.3% | [10] 51.6% | [11] 15.2% | [12] 95.8% | [13] 85.3% | [14] 77.6% | [16] 49.7% | [17] 49.9%
active: [15] 7.18%

OCC(Nc1ncnc2ccc(-c3cnc4cnccn34)cc12)c1ccccc1 (configuration not stated)
inactive: [1] 73.5% | [2] 62.5% | [3] 79.7% | [4] 83.8% | [5] 63.7% | [6] 80.9% | [7] 39.1% | [8] 71.9% | [9] 84.1% | [10] 90.3% | [11] 28.4% | [12] 76.2% | [13] 90% | [14] 105% | [15] 60.9% | [16] 79.3% | [17] 82.9%

O=C(CSc1nc2ccccc2c(=O)n1-c1ccccc1)N/N=C/c1ccc(Oc2ccc(Br)cc2)cc1
active: [16] 7.81%
inactive: [1] 73.4% | [2] 68.3% | [3] 63.3% | [4] 94% | [5] 81.7% | [6] 84.5% | [7] 65.6% | [8] 117% | [9] 60.8% | [10] 55.2% | [11] 82.4% | [12] 73.1% | [13] 80.8% | [14] 29.6% | [15] 68.9% | [17] 87.1% | [18] 76.3%

C#CCN(C)CCCOc1ccc(NCc2ccc(/C=C/C(=O)NO)cc2)cc1Cl
active: [1] 9.72% | [2] 8.55% | [4] 6.62% | [6] -11.3% | [7] -35.7% | [10] -8.39% | [11] 1.04% | [13] -25.3% | [16] 9.47% | [17] -43.2%
inactive: [3] 11.9% | [5] 22.4% | [8] 11% | [9] 10.7% | [12] 18.8% | [14] 10.1% | [15] 10.4%

CCOC(=O)c1c(NCC(=O)Nc2cccc([N+](=O)[O-])c2)sc(C(C)=O)c1C
inactive: [7] 22% | [11] 34.6%
active: [1] 0.317% | [2] -14.1% | [3] -8.65% | [4] 1.07% | [5] 4.88% | [6] -13.4% | [8] -37.2% | [9] -23.9% | [10] -28.3% | [12] -40.7% | [13] -26% | [14] 3.65% | [15] -9.04% | [16] -14.3% | [17] -62.3% | [18] -7.12%

N/C(=N\C(N)=N\c1nc2ccccc2s1)c1ccc(Cl)cc1
inactive: [2] 57% | [3] 79.5% | [4] 94.5% | [5] 101% | [6] 110% | [7] 92% | [8] 98.4% | [9] 105% | [10] 80.3% | [11] 68.3% | [12] 94.4% | [13] 96.3% | [14] 103% | [15] 69.3% | [16] 74.7% | [17] 102%
active: [1] -8.26%

COc1cc(-c2nc(-c3ccccc3)[nH]c2-c2ccnc(NCCCNS(=O)(=O)c3ccc(C(F)(F)F)cc3)n2)ccc1Cl
9.62% (active) and 18.3% (inactive): [15]
9.32% (active) and 35.8% (inactive): [1]
inactive: [2] 12.5% and 31.6% | [3] 53.2% and 40.2% | [4] 103% and 84.4% | [5] 41.6% and 39.1% | [6] 99.5% and 55.1% | [7] 59.6% and 51.8% | [8] 33.6% and 39.6% | [9] 58.8% and 71.9% | [10] 13.8% and 32.4% | [11] 44.2% and 21.1% | [12] 44.7% and 67.2% | [13] 29.4% and 27.5% | [14] 46.8% and 55.9% | [16] 16.3% and 17.4% | [17] 48.5% and 51%

Cc1csc(/N=C(N)/N=C(\N)c2cccnc2)n1
inactive: [1] 45.7% | [2] 86.1% | [3] 89.7% | [4] 92.5% | [5] 98.9% | [6] 77.8% | [7] 67.9% | [8] 66.7% | [9] 78.8% | [10] 48.4% | [11] 85.5% | [12] 77.6% | [14] 53.2% | [15] 82.1% | [16] 55.1% | [17] 90.2% | [18] 48.8%
active: [13] 6%

O=C(NNc1nc2cc(F)cc(F)c2n2cccc12)c1cccnn1
inactive: [1] 14.8% | [2] 11.8% | [3] 19% | [4] 46.3% | [7] 13.5% | [8] 14% | [9] 32% | [12] 31.5% | [13] 24% | [14] 22.1% | [15] 10.4% | [16] 22.4% | [17] 65.6% | [18] 24.2%
active: [5] 4.96% | [6] -1.52% | [10] 0.935% | [11] 9.21%

O=c1nc(Nc2ccc([N+](=O)[O-])cc2O)sc2ccccc12
inactive: [1] 24.2% | [3] 24.1% | [4] 47.4% | [5] 36.9% | [6] 49.2% | [7] 33.2% | [8] 14% | [9] 27.4% | [10] 22.5% | [11] 31.1% | [12] 50.6% | [14] 22.3% | [15] 18.1% | [16] 20.2% | [17] 62.4%
active: [2] 3.35% | [13] -42.9%

Cc1nc(/N=C(N)/N=C(\N)c2cccc(Br)c2)sc1C
inactive: [1] 35.6% | [2] 55.1% | [3] 58.2% | [4] 71.1% | [5] 87.3% | [6] 67.8% | [7] 52.3% | [8] 47.2% | [9] 73.1% | [10] 36.1% | [11] 56.4% | [12] 84.7% | [13] 10.8% | [14] 33% | [15] 13.2% | [16] 25.4% | [17] 64.9% | [18] 37.4%

CCN(CC)CCOc1ccc(C(=C(C)c2ccc(OC)cc2)c2ccc(OCCN(CC)CC)cc2)cc1
active: [1] -37.3% | [2] -43.7% | [3] 10% | [5] -24.4% | [7] 0.0725% | [8] -4.04% | [9] -21.8% | [11] -45.7% | [13] -71.5% | [14] -35.7% | [15] -64.5% | [16] 0.525% | [17] 3.44%
inactive: [4] 18.8% | [6] 96.4% | [10] 25.3% | [12] 47.9% | [18] 14.7%

O=C(CSc1nnc(-c2cccs2)n1-c1ccccc1)Nc1ccccc1
inactive: [1] 61.3% | [2] 99.7% | [3] 53.5% | [4] 96.7% | [5] 56.3% | [6] 80.1% | [7] 89.9% | [8] 84.2% | [9] 33.2% | [10] 61.9% | [11] 78.4% | [12] 85.5% | [13] 57.9% | [14] 87.2% | [15] 80.3% | [16] 75.4% | [17] 111%

CCOC(=O)C1=C(C)NC(C)=C(C(=O)OCc2ccccc2)C1c1cccc(C#N)c1 (configuration not stated)
inactive: [1] 21.7% | [2] 32.3% | [3] 48% | [4] 61.3% | [5] 71.5% | [6] 75.1% | [7] 42.1% | [8] 23.6% | [9] 40.2% | [10] 22.7% | [11] 27% | [12] 31.7% | [14] 29.7% | [15] 21.2% | [16] 13.2% | [17] 70.8%
active: [13] -10.4%

CN(C)CCCOc1ccc(C(=C(c2ccccc2)C2CCCC2)c2ccc(OCCCN(C)C)cc2)cc1
active: [1] -37% | [2] -32.1% | [3] -84.2% | [4] -92.9% | [5] -89.4% | [6] -86.4% | [7] -84.7% | [8] -91.7% | [9] -60.7% | [10] -80% | [11] -76.6% | [12] -83.3% | [13] -62.8% | [14] -34.2% | [15] -65.8% | [16] -44.7% | [17] -83.9% | [18] -96.9%

CCCN1C=C/C(=C\C(=O)n2ccc3ccccc32)c2ccccc21
inactive: [1] 55.9% | [2] 69.3% | [3] 95.6% | [4] 87.8% | [5] 49.9% | [6] 70.2% | [7] 59.1% | [8] 87.3% | [9] 101% | [10] 88.7% | [11] 46.6% | [12] 103% | [13] 93% | [14] 86.6% | [15] 64.5% | [16] 69% | [17] 104% | [18] 84.8%
